From PMC7862700, “An all-to-all approach to the identification of sequence-specific readers for epigenetic DNA modifications on cytosine”

Columns and labels:
Test in all cases: DAPPL (digital affinity profiling via proximity ligation, sequencing); 10 mM Tris-HCl pH 7.5, 50 mM NaCl, 1 mM DTT, 4% glycerol, room temperature, 30 min; GST-TFs on glutathione beads, 16-mer random dsDNA library, 0.1% formaldehyde crosslink after washing; high values mean tight binding
Conditions in all cases: protein: recombinant; tags: N-terminal GST; dsDNA, one strand shown
FLI1 = biological target: T1, FLI1 (Homo sapiens, UniProt Q01543 1-452)
T1 sequence: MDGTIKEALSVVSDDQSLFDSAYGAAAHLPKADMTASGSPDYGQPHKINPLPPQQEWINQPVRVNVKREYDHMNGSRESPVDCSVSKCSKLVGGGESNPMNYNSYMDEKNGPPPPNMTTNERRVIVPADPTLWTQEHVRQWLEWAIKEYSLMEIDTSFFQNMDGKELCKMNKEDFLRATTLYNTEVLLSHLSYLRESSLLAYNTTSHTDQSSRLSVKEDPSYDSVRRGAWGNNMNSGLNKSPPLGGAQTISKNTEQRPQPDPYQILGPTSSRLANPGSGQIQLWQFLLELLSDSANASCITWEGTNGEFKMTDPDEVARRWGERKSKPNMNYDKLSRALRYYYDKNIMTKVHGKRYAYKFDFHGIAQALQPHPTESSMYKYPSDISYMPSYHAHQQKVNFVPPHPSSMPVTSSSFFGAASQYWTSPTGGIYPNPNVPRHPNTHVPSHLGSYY
Procedure, shortened: (§1)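 Human transcription factors fused to GST were expressed in yeast, captured on glutathione beads, given DNA barcodes and pooled with a GST-only negative control. Pools were incubated with 200 nmole of a 16-mer random double-stranded DNA library in Tris/NaCl/DTT/glycerol buffer at room temperature for 30 min. They were then washed, crosslinked with 0.1% formaldehyde, proximity-ligated (BsaI/T4 ligase, 1 h, 37 °C), PCR-amplified and sequenced on an Illumina NextSeq500. Binding signal is each 6-mer's read frequency for a factor divided by its frequency for the GST control.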

ELK1 = biological target: T2, ELK1 (Homo sapiens, UniProt P19419 1-428)
T2 sequence: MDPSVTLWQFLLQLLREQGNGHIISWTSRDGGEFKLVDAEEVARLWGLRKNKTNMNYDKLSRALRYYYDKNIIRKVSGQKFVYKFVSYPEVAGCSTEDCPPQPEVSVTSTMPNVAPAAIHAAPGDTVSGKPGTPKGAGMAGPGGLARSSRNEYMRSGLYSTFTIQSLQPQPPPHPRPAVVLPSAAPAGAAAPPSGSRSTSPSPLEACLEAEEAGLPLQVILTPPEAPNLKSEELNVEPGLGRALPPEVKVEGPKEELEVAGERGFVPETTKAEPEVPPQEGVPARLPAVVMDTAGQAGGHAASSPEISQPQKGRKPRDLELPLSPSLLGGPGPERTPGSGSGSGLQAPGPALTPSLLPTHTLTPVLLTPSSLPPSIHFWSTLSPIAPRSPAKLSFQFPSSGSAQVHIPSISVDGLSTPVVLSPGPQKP
Procedure, shortened: as §1

GABPA = biological target: T3, GABPA (Homo sapiens, UniProt Q06546 1-454)
T3 sequence: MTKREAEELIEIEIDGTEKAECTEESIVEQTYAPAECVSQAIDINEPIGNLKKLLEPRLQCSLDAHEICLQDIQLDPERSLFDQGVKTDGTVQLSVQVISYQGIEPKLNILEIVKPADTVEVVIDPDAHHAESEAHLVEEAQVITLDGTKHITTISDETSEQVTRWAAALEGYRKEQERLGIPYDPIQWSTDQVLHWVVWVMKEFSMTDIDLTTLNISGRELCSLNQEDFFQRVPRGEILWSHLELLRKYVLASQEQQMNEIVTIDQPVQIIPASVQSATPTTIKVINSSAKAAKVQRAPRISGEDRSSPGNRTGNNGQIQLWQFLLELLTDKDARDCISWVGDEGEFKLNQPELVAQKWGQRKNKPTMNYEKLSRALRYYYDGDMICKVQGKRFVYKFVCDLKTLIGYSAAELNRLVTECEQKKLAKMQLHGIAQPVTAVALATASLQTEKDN
Procedure, shortened: as §1

ERG = biological target: T4, ERG (Homo sapiens, UniProt P11308 1-479)
T4 sequence: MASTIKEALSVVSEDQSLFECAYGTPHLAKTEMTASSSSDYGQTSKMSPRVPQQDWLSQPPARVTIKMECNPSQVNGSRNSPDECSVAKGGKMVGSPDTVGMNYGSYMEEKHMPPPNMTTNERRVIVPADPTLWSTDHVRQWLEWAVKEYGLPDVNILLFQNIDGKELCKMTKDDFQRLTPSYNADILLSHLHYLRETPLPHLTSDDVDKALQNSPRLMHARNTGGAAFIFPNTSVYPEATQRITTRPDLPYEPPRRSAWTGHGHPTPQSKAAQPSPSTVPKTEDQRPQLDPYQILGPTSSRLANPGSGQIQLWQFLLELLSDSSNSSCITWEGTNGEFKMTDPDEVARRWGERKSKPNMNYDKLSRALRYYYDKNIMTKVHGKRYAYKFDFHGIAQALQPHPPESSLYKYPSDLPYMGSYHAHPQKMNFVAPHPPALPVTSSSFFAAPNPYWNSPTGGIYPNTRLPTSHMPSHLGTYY
Procedure, shortened: as §1

ELF1 = ELF1 (Homo sapiens, UniProt P32519 1-619)
ELF1, sequence (P32519 whole entry): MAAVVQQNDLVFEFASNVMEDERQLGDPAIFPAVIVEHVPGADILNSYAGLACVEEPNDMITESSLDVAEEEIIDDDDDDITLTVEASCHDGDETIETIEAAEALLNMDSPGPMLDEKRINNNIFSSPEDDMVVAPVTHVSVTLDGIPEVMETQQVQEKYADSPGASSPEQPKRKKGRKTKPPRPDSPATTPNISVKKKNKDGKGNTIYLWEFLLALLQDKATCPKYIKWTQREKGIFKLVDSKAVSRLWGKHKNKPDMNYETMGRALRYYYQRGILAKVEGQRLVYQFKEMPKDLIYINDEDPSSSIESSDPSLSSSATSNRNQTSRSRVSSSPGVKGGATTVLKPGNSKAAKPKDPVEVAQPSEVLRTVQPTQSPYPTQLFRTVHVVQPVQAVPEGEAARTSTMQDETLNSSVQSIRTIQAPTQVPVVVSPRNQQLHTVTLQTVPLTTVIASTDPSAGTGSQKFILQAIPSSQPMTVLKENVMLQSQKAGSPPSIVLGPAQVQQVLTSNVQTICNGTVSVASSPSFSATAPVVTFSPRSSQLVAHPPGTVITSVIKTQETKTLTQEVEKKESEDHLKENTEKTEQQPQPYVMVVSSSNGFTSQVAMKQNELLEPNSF
Procedure, shortened: as §1

EHF = biological target: T5, EHF (Homo sapiens, UniProt Q9NZC4 1-300)
T5 sequence: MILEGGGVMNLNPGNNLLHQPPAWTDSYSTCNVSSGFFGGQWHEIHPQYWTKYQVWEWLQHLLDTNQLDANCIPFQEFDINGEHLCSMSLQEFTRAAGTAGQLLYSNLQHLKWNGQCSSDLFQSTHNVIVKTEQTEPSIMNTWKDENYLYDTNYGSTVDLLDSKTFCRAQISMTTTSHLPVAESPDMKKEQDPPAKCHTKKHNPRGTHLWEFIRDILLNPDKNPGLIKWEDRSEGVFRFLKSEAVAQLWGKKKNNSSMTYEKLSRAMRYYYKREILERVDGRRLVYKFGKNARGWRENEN
Procedure, shortened: as §1

SPI1 = SPI1 (Homo sapiens, UniProt P17947 1-270)
Procedure, shortened: as §1

SPIB = SPIB (Homo sapiens, UniProt Q01892 1-262)
SPIB, sequence (Q01892 whole entry): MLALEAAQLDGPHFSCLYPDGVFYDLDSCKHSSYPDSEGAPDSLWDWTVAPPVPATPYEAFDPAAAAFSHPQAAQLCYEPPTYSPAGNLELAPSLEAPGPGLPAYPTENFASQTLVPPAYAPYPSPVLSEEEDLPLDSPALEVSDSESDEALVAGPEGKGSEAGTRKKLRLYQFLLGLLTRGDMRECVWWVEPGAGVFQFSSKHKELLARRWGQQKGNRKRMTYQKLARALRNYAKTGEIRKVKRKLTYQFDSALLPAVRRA
Procedure, shortened: as §1

ELK3 = biological target: T6, ELK3 (Homo sapiens, UniProt P41970 1-407)
T6 sequence: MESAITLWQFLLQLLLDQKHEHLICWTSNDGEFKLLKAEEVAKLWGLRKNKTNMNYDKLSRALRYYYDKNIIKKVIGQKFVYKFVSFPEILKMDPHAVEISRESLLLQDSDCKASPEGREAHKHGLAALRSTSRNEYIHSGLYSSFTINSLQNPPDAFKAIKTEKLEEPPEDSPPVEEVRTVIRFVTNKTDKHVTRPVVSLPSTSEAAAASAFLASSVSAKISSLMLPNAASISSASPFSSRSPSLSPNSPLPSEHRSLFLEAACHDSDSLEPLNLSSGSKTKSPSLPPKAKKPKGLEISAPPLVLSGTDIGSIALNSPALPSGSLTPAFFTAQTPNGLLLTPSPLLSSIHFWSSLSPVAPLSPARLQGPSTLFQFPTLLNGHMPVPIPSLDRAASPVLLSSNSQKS
Procedure, shortened: as §1

Sequence: TGGCAT
- binding signal (FLI1): 1.23 fold enrichment (6-mer frequency, TF over GST control)
- binding signal (ELK1): 1.2 fold enrichment (6-mer frequency, TF over GST control)
- binding signal (GABPA): 1.2 fold enrichment (6-mer frequency, TF over GST control)
- binding signal (ERG): 1.14 fold enrichment (6-mer frequency, TF over GST control)
- binding signal (ELF1): 1.17 fold enrichment (6-mer frequency, TF over GST control)
- binding signal (EHF): 1.12 fold enrichment (6-mer frequency, TF over GST control)
- binding signal (SPI1): 1.11 fold enrichment (6-mer frequency, TF over GST control)
- binding signal (SPIB): 1.07 fold enrichment (6-mer frequency, TF over GST control)
- binding signal (ELK3): 1.13 fold enrichment (6-mer frequency, TF over GST control)
